Mtb UGM inh: blocks M. tuberculosis UGM enzyme. P9WIQ1. purified UGM, fluorescence polarization probe displacement. inhibition, % at 10 µM. 0.06% of 320,000 active. AID 504406; in the data active = inhibition above about 10%, passing the limit was not always enough; inconclusive = no clear call, values can overlap the other calls
FBA Mtb inh: inhibits M. tuberculosis FBA enzyme; 2.3% of 360,000 active; purified M. tuberculosis FBA, fluorescence read-out; inhibition, % at 1 µM; in the data active = inhibition above about 27%
Target sequence (P9WQA3 whole entry, looked up): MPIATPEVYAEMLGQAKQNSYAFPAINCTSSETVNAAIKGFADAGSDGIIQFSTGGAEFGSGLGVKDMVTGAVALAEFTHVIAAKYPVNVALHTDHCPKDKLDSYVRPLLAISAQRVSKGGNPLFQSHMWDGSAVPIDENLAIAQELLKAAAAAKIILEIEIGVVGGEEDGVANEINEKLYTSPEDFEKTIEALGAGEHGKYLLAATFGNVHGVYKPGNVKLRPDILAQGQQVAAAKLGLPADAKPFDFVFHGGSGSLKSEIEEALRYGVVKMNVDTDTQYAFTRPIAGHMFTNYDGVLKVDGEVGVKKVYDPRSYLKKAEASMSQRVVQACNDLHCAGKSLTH
Mtb betalactam: beta-lactam sensitization of Mtb H37Rv; M. tuberculosis H37Rv growth with meropenem, percent inhibition; inhibition, % at 25 µM; 0.27% of 330,000 active; AID 434955; call rule not given here;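 also: growth measured after seven days incubation then overnight dye step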
Rv3671c protease: inhibits the M. tuberculosis serine protease Rv3671c; inhibition, % at 5.96 µM; 0.048% of 320,000 active; AID 2606; in the data active = inhibition above about 38%;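 also: extracellular domain of Rv3671c used as enzyme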
RecA splice inh: Mtb RecA intein splicing inhibition | inhibition, % (concentration not given with the values) | 0.75% of 290,000 active | P9WHJ3 | cell-free RecA intein splicing, fluorescence; in the data active = inhibition above about 30%; inconclusive = no clear call, values can overlap the other calls
GDH-TPI counter: counter-screen for M. tuberculosis FBA inhibitors: GDH-TPI coupled enzymes; GDH-TPI coupled enzyme counterscreen, NADH absorbance; inhibition, % at 4.8 µM; AID 588335; 1.2% of 360,000 active; in the data active = inhibition above about 30%
Numbers stand for hits; 0 = inactive; ? = inconclusive; - = not tested or not shown; + = active, no number. The list is not random: actives were taken first. Their share in the collection is about 4%.

SMILES	Mtb UGM inh	FBA Mtb inh	Mtb betalactam	Rv3671c protease	RecA splice inh	GDH-TPI counter
N#CCCN(C(=O)CCl)c1cccc(Cl)c1	0	0	0	0	45	0
COc1ccccc1CCNC(=O)C(=O)Nc1cc2c3c(c1)C(C)C(=O)N3CCC2 (stereo not drawn)	0	0	0	0	0	0
Cc1cccc(/C=C/C(=O)c2ccc([N+](=O)[O-])o2)c1	0	0	0	0	0	0
CC(=O)c1sc2nc(C)cc(C)c2c1N	0	0	0	0	0	0
COc1cc(/C=C2\C(=O)NC(=O)N(CCc3ccc(F)cc3)C2=O)ccc1O	0	0	0	0	0	0
CS(=O)(=O)c1ccc2nc(NC(=O)c3cccs3)sc2c1	0	0	0	0	-	49.1
O=C(Cc1coc2cc3c(cc12)CCC3)OCc1cc(=O)n2c(n1)sc1ccccc12	0	0	0	0	0	0
COC(=O)CSc1nc2nc(C)c(Br)cc2[nH]1	0	0	0	0	0	0
c1ccc(C2=NC(c3ccccc3)CC2)cc1 (stereo not drawn)	-	0	-	-	-	0
COc1ccc(N2CCN(C(C)C(=O)N3CC(C)OC(C)C3)CC2)cc1 (stereo not drawn)	0	0	0	0	0	0
O=C(Nc1cccc(Cl)c1)c1ccccc1	0	0	0	0	-	0
CCOC(=O)/C(=C/c1c[nH]c2ccccc12)NC(C)=O	0	0	0	0	0	38
Cc1c(C(=O)NCCCN2CCCCC2)oc2ccc3c(c12)C(O)CC1(CCCCC1)O3 (stereo not drawn)	0	0	0	0	0	0
COc1ccc(-c2nnc(OCc3nc4ccccc4n3C)c3ccccc23)cc1	0	0	0	0	0	0
CC[C@@H](C)[C@H](NC(=O)Cc1c(C)c2c(cc(C)c3c(C)c(C)oc32)oc1=O)C(=O)O	0	0	0	-	0	0
O=C(O)c1cc(=O)[nH]c2ccc(S(=O)(=O)Nc3ccc(F)cc3)cc12	0	0	0	0	0	0
COc1ccc(CN(Cc2cccnc2)S(=O)(=O)c2ccc(-n3cnnn3)c(C)c2)cc1OC	0	0	0	0	0	0
Nc1nnnn1/N=C/c1cc(Br)ccc1O	0	0	0	0	0	32
CC1(C)Cc2c(cnn2-c2ccc(F)cc2)C(NC(=O)C2=CC(=O)CC(C)(C)O2)C1 (stereo not drawn)	-	0	-	-	-	0
Cc1cc(C)c(C(=O)/C=C/c2ccc(C(C)C)cc2)c(=O)[nH]1	0	0	-	0	0	42.1
O=C(Nc1cccc(Cl)c1)OCc1cncs1	0	0	0	0	0	0
CC12CCC(=O)N1C(C(=O)Nc1cc(C(F)(F)F)ccc1N1CCOCC1)CS2 (stereo not drawn)	0	0	0	0	0	0
O=C(Nc1ccc(Nc2ccccc2)cc1)c1ccc(Cl)cc1	0	0	0	0	-	0
COc1cccc(/C=C/c2[nH]c(=O)[nH]c(=O)c2[N+](=O)[O-])c1O	0	0	-	0	0	0
COc1ccc(-n2nnc3c(SC(C(C)=O)C(=O)N(C)C)ncnc32)cc1 (stereo not drawn)	0	0	0	0	0	32
SMILES	Mtb UGM inh	FBA Mtb inh	Mtb betalactam	Rv3671c protease	RecA splice inh	GDH-TPI counter
Cc1nc(N(C)C)c2sc(=S)n(C)c2n1	0	0	0	0	0	30.7
COC(=O)CCn1nnc(-c2ccc(C(C)C)cc2)n1	0	0	0	0	0	0
Cn1c(NNC(=O)/C=C/c2ccc3c(c2)OCO3)cc(=O)n(C)c1=O	0	0	0	0	-	39
CCCc1cc(=O)oc2c3c(cc(OCC(=O)N4CCC(C(=O)O)CC4)c12)OC(C)(C)CC3	-	+	-	-	-	0
CC(=O)NC(NC(=S)Nc1cccc(Br)c1)C(Cl)(Cl)Cl (stereo not drawn)	0	0	0	0	0	0
O=C(Cn1cc(COc2ccc(Br)cc2)nn1)c1ccc(O)cc1	-	0	-	-	-	0
CN(C)c1ccc(/C=C2\CCC/C(=C\c3ccccc3)C2=O)cc1	0	0	0	0	0	0
COc1ccccc1NC(=O)Nc1cc(F)ccc1F	0	0	0	0	0	0
COc1cccc(-n2c(Cc3cc(=O)[nH]c(=O)[nH]3)nnc2SCC(=O)N2CCCCCC2)c1	0	0	0	0	-	0
O=C(CN1CCCC1)N1CCCC(c2ccc(F)cc2)c2ccc(F)cc21 (stereo not drawn)	0	0	0	0	0	0
COc1ccc(/C=N/NC(=S)Nc2c(C)n(C)n(-c3ccccc3)c2=O)cc1OC	0	0	0	0	0	0
C=CCn1c(=N)c(C(=O)NCCCOC)cc2c(=O)n3cc(C)ccc3nc21	0	+	0	0	0	0
COC(=O)CNC(=O)C12CC3CC(C1)CC(c1ccc(C)cc1)(C3)C2	0	0	0	0	0	0
O=c1[nH]ncc(N/N=C/c2ccccc2)c1Cl	-	0	0	0	0	80
CCOC(=O)c1nc(Nc2ccc(C)cc2)c2ccccc2n1	0	0	0	0	0	34
O=c1cc(-c2ccc(O)c(-c3c(O)cc(O)c4c(=O)cc(-c5ccc(O)cc5)oc34)c2)oc2cc(O)cc(O)c12	0	0	0	0	0	33.5
CCCCCNc1nc2ccccc2nc1NS(=O)(=O)c1cccs1	0	0	0	0	0	31
Cc1ccc(CNc2ccc(O)cc2)cc1	-	0	-	-	85.3	0
COc1ccc(-n2nc3cc(C)c(N)cc3n2)cc1Cl	0	0	0	0	0	35.7
C=C(C)CSc1nc2nc(C)c(Br)cc2[nH]1	0	0	0	0	0	36
NC(Cc1ccc(O)cc1)C(=O)NN=Cc1ccc(N(CCCl)CCCl)cc1 (stereo not drawn)	-	0	-	-	-	49.8
O=C(c1ccccc1)c1c[nH]c(C(=O)C(Cl)(Cl)Cl)c1	0	0	0	0	46.2	0
Clc1ccc(-c2cn3cccnc3n2)cc1Cl	0	70.0	0	0	0	0
N#C/C(=C/c1cn(-c2ccccc2)nc1-c1cccc(S(=O)(=O)N2CCOCC2)c1)C(=O)NCc1ccco1	0	0	0	0	0	0
CN(C(=O)/C=C/c1ccco1)c1ccccc1C(=O)O	0	0	0	0	0	32
SMILES	Mtb UGM inh	FBA Mtb inh	Mtb betalactam	Rv3671c protease	RecA splice inh	GDH-TPI counter
N#Cc1c(N)nc2c(c1-c1ccc(F)cc1)CCC2	0	64.3	0	0	0	0
COc1nc2ccccc2nc1N1CC1	-	29	-	-	-	-
CCCCn1c2nc3ccccc3nc2c2c(=O)n(-c3ccccc3)cnc21	0	0	0	0	0	0
COc1ccc(C(=O)NCc2cccnc2)cc1	0	0	0	0	0	0
Cc1ccc(-n2c(SCC(=O)Nc3ccc4c5c(cccc35)CC4)nc(O)c(C)c2=O)cc1	0	0	0	0	0	0
COc1ccccc1C1C(C(=O)c2cc3ccccc3o2)=C(O)C(=O)N1c1cc(C)on1 (stereo not drawn)	0	0	0	0	0	31.3
